Records with an inconclusive call do not appear. Active and inactive are the calls of the source. The calls were made as follows, unless noted: active = hit-call score of the fitted dose curve at least 0.9, where 1 is the maximum; inactive = score below 0.9.
Experiments:
[1] = CCTE_Mundy_HCI_Cortical_Synap_Neur_Matur_SynapseCount: CCTE's Synaptogenesis and Neurite Maturation Assay in rat cortical cells for Synapse Count, Mundy Lab (AID 2284218)
Method in brief: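 Read-out: synapse number per neuron, automated high-content imaging of fixed cells immunostained for MAP2 and synaptophysin plus Hoechst nuclei. Rat primary cortical cultures, AraC at DIV 5, chemical dosing DIV 7–12. Positive-direction fit relative to DMSO.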

[2] = CCTE_Mundy_HCI_Cortical_Synap_Neur_Matur_NeuriteCount: CCTE's Synaptogenesis and Neurite Maturation Assay in rat cortical cells for Neurite Count, Mundy Lab (AID 2284222);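 also: exposure from day 7 to day 12 in vitro with readout at day 12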
Method in brief: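 Primary rat cortical cells were plated, treated with AraC at DIV 5, then exposed to chemicals from DIV 7 through DIV 12. After fixation and immunostaining for MAP2 and synaptophysin, imaging quantified neurites, with DMSO as the negative control.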

[3] = CCTE_Mundy_HCI_Cortical_Synap_Neur_Matur_CellBodySpotCount: CCTE's Synaptogenesis and Neurite Maturation Assay in rat cortical cells for Cell Body Spot Count, Mundy Lab (AID 2284223)
Method in brief: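 Chemicals were applied to AraC-treated rat primary cortical cells at DIV 7 and measured at DIV 12. Fixed cells were labelled for MAP2, synaptophysin and nuclei, and high-content imaging gave cell body synaptophysin spot counts per neuron relative to DMSO.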

[4] = CCTE_Mundy_HCI_hNP1_Pro_ResponderAvgInten: CCTE's Proliferation Assay in human neuroprogenitor cells, Mundy Lab (AID 2284224; active = hit-call score of the fitted dose curve at least 0.9, where 1 is the maximum;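 also: human neural progenitor cells hNP1 derived from WA09 embryonic stem cells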)
Method in brief: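 Proliferation read as average intensity of BrdU-positive cells, imaged at 26.25 h post-dosing: chemical exposure started after 40–44 h culture, BrdU during final 4 h, paraformaldehyde fixation. Positive-direction fit relative to DMSO.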

[5] = CCTE_Mundy_HCI_Cortical_NOG_NeuronCount: CCTE's Neurite Outgrowth Assay in rat cortical cells for Neuron Count, Mundy Lab (AID 2284236; active = hit-call score of the fitted dose curve at least 0.9, where 1 is the maximum;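 also: neurons counted by imaging betaIII-tubulin and Hoechst stained cortical cells; cells exposed to compound for about 48 hours before fixation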)
Method in brief: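 Read-out: neuron number by high-content imaging of betaIII-tubulin (Alexa Fluor-488) and Hoechst-labelled rat primary cortical cells.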

[6] = CCTE_Mundy_HCI_Cortical_NOG_BPCount: CCTE's Neurite Outgrowth Assay in rat cortical cells for Branch Point Count, Mundy Lab (AID 2284237)
Method in brief: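 Measured 50.33 h after dosing, this morphology endpoint uses rat primary cortical cultures labelled for betaIII-tubulin. Branch points are quantified by high-content imaging, with DMSO as negative control and baseline.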

[7] = CCTE_Mundy_HCI_hNP1_Casp3_7: CCTE's Caspase-Glo 3/7 Assay in human neuroprogenitor cells for Apoptosis, Mundy Lab (AID 2284240)
Method in brief: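 Luminescent caspase-3/7 readout, 26.5 h post-dose, in human neural progenitor cells from WA09 embryonic stem cells. Cells grew 40–44 h at 37 °C, 5% CO2 before chemical addition. Activity analysed as signal increase over DMSO baseline.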

[8] = CCTE_Mundy_HCI_hNP1_CellTiter: CCTE's Cell Titer-Glo 2 Assay in human neuroprogenitor cells for Viability, Mundy Lab (AID 2284241; active = hit-call score of the fitted dose curve at least 0.9, where 1 is the maximum;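 also: a hit is a drop in ATP luminescence versus DMSO meaning reduced viability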)
Method in brief: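 Viability read as luminescent ATP content (CellTiter-Glo, 30 min room temperature) twenty-four hours after dosing, relative to DMSO. Cells: WA09-derived hNP1 neuroprogenitors on poly-L-ornithine/laminin, plated 40 to 44 hours before chemical.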

[9] = CCTE_Mundy_HCI_Cortical_Synap_Neur_Matur_NeuronCount: CCTE's Synaptogenesis and Neurite Maturation Assay in rat cortical cells for Neuron Count, Mundy Lab (AID 2284242; active = hit-call score of the fitted dose curve at least 0.9, where 1 is the maximum)
Method in brief: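 Rat cortical cultures; AraC DIV 5; chemical dosing + media change DIV 7 to DIV 12 (288.33 h readout). Fix, Hoechst, anti-MAP2/anti-synaptophysin immunostain; HCI neuron count vs DMSO baseline.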

[10] = IUF_NPC2c_oligodendrocyte_migration_120hr: Leibniz Research Institute for Environmental Medicine (IUF) 120-hour Neural Progenitor Cell Migration Assay for Oligodendrocyte Migration (NPC2c) (AID 2284297);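 also: O4-positive oligodendrocyte migration distance divided by radial glia migration distance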
Method in brief: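 Using fetal brain neural progenitor spheres differentiating in N2 medium at 37C, compounds were present for 120 h. Oligodendrocyte migration distance, normalized to radial glia migration, was measured from imaged O4 staining.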

[11] = IUF_NPC2a_radial_glia_migration_120hr: Leibniz Research Institute for Environmental Medicine (IUF) 120-hour Neural Progenitor Cell Migration Assay for Radial Glia Migration (NPC2a) (AID 2284298)
Method in brief: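 Exposure of 0.3 mm primary hNPC spheres runs day 0 to 120 h with a half-volume medium change at day 3. Fixed cells get Hoechst staining; high-content analysis of nuclear positions yields radial glia migration distance per well, compared against DMSO controls.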

[12] = IUF_NPC2a_radial_glia_migration_72hr: Leibniz Research Institute for Environmental Medicine (IUF) 72-hour Neural Progenitor Cell Migration Assay for Radial Glia Migration (NPC2a) (AID 2284299)
Method in brief: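 Readout: mean of four manual brightfield measurements of radial glia migration distance (um) at 72 h. hNPC spheres (0.3 mm) exposed to 7 compound concentrations plus solvent control on PDL/laminin, 37C, 5% CO2; activity fitted relative to DMSO.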

[13] = IUF_NPC2b_neuronal_migration_120hr: Leibniz Research Institute for Environmental Medicine (IUF) 120-hour Neural Progenitor Cell Migration Assay for Neuron Migration (NPC2b) (AID 2284300)
Method in brief: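 Fetal human NPC spheres migrate on PDL/laminin during 120 h compound treatment; neuronal migration distance, glia-normalized, scored versus DMSO control.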

[14] = IUF_NPC3_neuronal_differentiation_120hr: Leibniz Research Institute for Environmental Medicine (IUF) 120-hour Neuronal Differentiation Assay (NPC3) (AID 2284301)
Method in brief: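 hNPC spheres, PDL/laminin, DMEM/F12 3:1 + 1% N2, 37C, 5% CO2; 7 concentrations + solvent control, 5 d exposure, half-change day 3. Fix 120 h; TUBB3/Hoechst ICC, CNN neuron calling; % neurons vs nuclei, DMSO-normalized.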

[15] = IUF_NPC4_neurite_length_120hr: Leibniz Research Institute for Environmental Medicine (IUF) 120-hour Neuronal Morphology Assay for Neurite Length (NPC4) (AID 2284302)
Method in brief: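 hNPC spheres (0.3 mm, fetal brain GW 16-19) on PDL/laminin, DMEM:F12 3:1 + 1% N2, 37C 5% CO2; 7 concs + solvent control, day 0-5, half medium change d3; fix 120 h, TUBB3 ICC, mean neurite length um vs DMSO.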

[16] = IUF_NPC5_oligodendrocyte_differentiation_120hr: Leibniz Research Institute for Environmental Medicine (IUF) 120-hour Oligodendrocyte Differentiation Assay (NPC5) (AID 2284304; active = hit-call score of the fitted dose curve at least 0.9, where 1 is the maximum;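 also: primary human fetal neural progenitor spheres plated to migrate and differentiate; share of O4-positive cells among Hoechst nuclei found by CNN image analysis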)
Method in brief: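 After plating on poly-D-lysine/laminin, fetal-derived hNPC spheres differentiated for 120 h at 37C in compound-containing N2 medium, refreshed by half on day 3. O4 immunostaining over Hoechst nuclei in the migration zone gave oligodendrocyte percentage relative to DMSO.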

[17] = IUF_NPC4_neurite_area_120hr: Leibniz Research Institute for Environmental Medicine (IUF) 120-hour Neuronal Morphology Assay for Neurite Area (NPC4) (AID 2284305; active = hit-call score of the fitted dose curve at least 0.9, where 1 is the maximum)
Method in brief: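 hNPC spheres on PDL/laminin, N2 medium, 37C/5% CO2; dosed day 0, half-medium refresh day 3; fixed 120 h; TUBB3/Hoechst ICC, high-content imaging; neurite area = mean pixels per neuron (nuclei excluded); DMSO baseline, max 0.1%.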

[18] = IUF_NPC2-5_cytotoxicity_72hr: Cytotoxicity Assessment at 72 hours in the Leibniz Research Institute for Environmental Medicine (IUF) Neural Progenitor Cell Migration and Differentiation Assay for Cytotoxicity (NPC2-5) (AID 2284306; active = hit-call score of the fitted dose curve at least 0.9, where 1 is the maximum;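 also: LDH release into supernatant measured by resorufin fluorescence marking membrane damage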)
Method in brief: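 hNPC spheres (0.3 mm), PDL/laminin, DMEM/F12 3:1 + 1% N2; cpd from d0, 7 concs + SC, DMSO max 0.1%; half-medium refresh d3. Readout: supernatant LDH via resorufin fluorescence (RFU), 72 h; gain-of-signal fit.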

[19] = IUF_NPC2-5_cytotoxicity_120hr: Cytotoxicity Assessment at 120 hours in the Leibniz Research Institute for Environmental Medicine (IUF) Neural Progenitor Cell Migration and Differentiation Assay (NPC2-5) (AID 2284307; active = hit-call score of the fitted dose curve at least 0.9, where 1 is the maximum)
Method in brief: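 Membrane-integrity loss is quantified by LDH in supernatant after five days of exposure of migrating, differentiating human fetal NPC spheres; seven serially diluted concentrations are tested with DMSO kept at or below 0.1%.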

[20] = IUF_NPC2-5_cell_number_120hr: Cell Number Assessment at 120 hours in the Leibniz Research Institute for Environmental Medicine (IUF) Neural Progenitor Cell Migration and Differentiation Assay (NPC2-5) (AID 2284308);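 also: count of Hoechst-stained nuclei in migration zone around plated human neural progenitor spheres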
Method in brief: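 Seven-point serial dilutions plus solvent control were applied to plated 0.3 mm hNPC spheres at differentiation start, with medium half-replaced at day 3. Nuclei positive for Hoechst in the migration zone were enumerated at 120 h.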

[21] = IUF_NPC2-5_viability_120hr: Viability Assessment at 120 hours in the Leibniz Research Institute for Environmental Medicine (IUF) Neural Progenitor Cell Migration and Differentiation Assay (NPC2-5) (AID 2284312)
Method in brief: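 Human fetal neural progenitor spheres (0.3 mm) plated on poly-D-lysine/laminin in N2 differentiation medium, exposed 120 h with half-medium refresh at day 3. Viability by alamar blue resazurin fluorescence; 7 concentrations, DMSO max 0.1%.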

[22] = CCTE_Mundy_HCI_iCellGluta_NOG_NeuriteLength: CCTE's Neurite Outgrowth Assay in iCellGluta cells for Neurite Length, Mundy Lab (AID 2284318; active = hit-call score of the fitted dose curve at least 0.9, where 1 is the maximum)
Method in brief: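 Automated high-content imaging of betaIII-tubulin (Alexa Fluor-488) and Hoechst-stained cells gave neurite length, normalized to the DMSO baseline.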

[23] = IUF_NPC1_cytotoxicity_72hr: Cytotoxicity Assessment at 72 hours in the Leibniz Research Institute for Environmental Medicine (IUF) Neural Progenitor Cell Proliferation Assay (NPC1) (AID 2284332; active = hit-call score of the fitted dose curve at least 0.9, where 1 is the maximum;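 also: rising LDH signal means more cytotoxicity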)
Method in brief: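 LDH in supernatant, resazurin→resorufin fluorescence (RFU), 72 h exposure, no re-dosing. Cells: primary hNPC spheres, one per well, EGF+FGF medium, 37C/5% CO2, pH 7.2-7.6. Fit: positive direction vs baseline and dynamic range.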

[24] = CCTE_Mundy_HCI_iCellGluta_NOG_NeuronCount: CCTE's Neurite Outgrowth Assay in iCellGluta cells for Neuron Count, Mundy Lab (AID 2284340; active = hit-call score of the fitted dose curve at least 0.9, where 1 is the maximum;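 also: cells fixed about 48 h after compound addition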)
Method in brief: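 Neuron count read by automated high-content imaging of Hoechst 33342 and betaIII-tubulin/Alexa Fluor-488 labelling in human iPSC glutamatergic neurons. Activity fitted relative to DMSO.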

Measured: AC50

C[C@@H]1CCO[C@H]2Cn3cc(C(=O)NCc4ccc(F)cc4F)c(=O)c(O)c3C(=O)N12
active: [1] 3.05 µM | [4] 15.6 µM | [7] 10.1 µM | [8] 14.9 µM
inactive: all other assays above
